40 compounds from PubChem BioAssay (NCI) can be followed below.

Structures are written as SMILES. About 79,000 compounds went through this panel and 15% of them were active in at least one assay; those are over-represented in the sample as a whole. Active and inactive are the calls of the source. Rule as the data show it: active = growth inhibition above about 70%; inactive = the rest. Where a SMILES comes first, the peptide text is derived from it. [ ]: non-standard residue; d: D form. The star is where a group is joined. ξ: configuration not given here. X15 = COc1ccc(C(N*)c2ccc(OC)cc2)cc1; NMeF = CN[C@@H](Cc1ccccc1)C(=O)O; NMeD = CN[C@@H](CC(=O)O)C(=O)O; NMeV = CN[C@H](C(=O)O)C(C)C; ξNMeV = CNC(C(=O)O)C(C)C; Boc = CC(C)(C)OC(=O)*; ξNMeA = CNC(C)C(=O)O; ξV = CC(C)C(N)C(=O)O

The nature of this test: NCI Yeast Anticancer Drug Screen. Data for the mlh1 rad18 strain (AID 175). The conditions noted are these: S. cerevisiae mlh1 rad18 strain growth inhibition; at 50.0 µM; active compounds read high. The method in brief: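 Yeast w/ defined DNA-repair lesions; compound exposure; growth vs vehicle controls → % inhibition.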
As for `COCCOCOC(C)(C)[C@H](CCO)O[Si](c1ccccc1)(c1ccccc1)C(C)(C)C`, the growth inhibition is 95.8% (active).

For the compound `O=C(c1ccccc1)c1cccc2cccc(C(=O)c3ccccc3)c12`, the growth inhibition is -27.6% (inactive).

Regarding `CN(C)C(=O)OC1CCCCC1`, the growth inhibition is -12.6% (inactive).

For `COc1cc([N+](=O)[O-])ccc1N=Cc1cccs1`, the growth inhibition is 27.9% (inactive).

For `CCCc1c(OC(=O)c2ccc([N+](=O)[O-])cc2)cccc1OC(=O)c1ccc([N+](=O)[O-])cc1`, the growth inhibition was 7.55% (inactive).

`CN(/N=C/c1ccccc1)c1nnnn1-c1ccccc1`: the growth inhibition is 9.9% (inactive).

In the case of `CC(C)OP(=O)(OC(C)C)C([CH2][Sn]([CH3])([CH3])[Cl])P(=O)(OC(C)C)OC(C)C`, the growth inhibition was -1.45% (inactive).

Consider `Cc1cc(O)c(/C=N/c2nc(-c3ccc([N+](=O)[O-])cc3)cs2)c(=O)o1`, for which the growth inhibition is 74.1% (active).

For `Cc1ccc(C)c2nc3c(C)ccc(C)c3cc12`, the growth inhibition was 14.3% (inactive).

On to `CC1(C)OS(=O)(=O)C=C1Br`, for which the growth inhibition is -16.6% (inactive).

Turning to `CCN(CC)CCNC(=O)c1c(C)cc(C)cc1C`, the growth inhibition was 10.8% (inactive).

Consider `C(=N\c1oc(-c2ccccc2)c(-c2ccccc2)c1-c1ccccc1)/c1ccccc1`, for which the growth inhibition was 6.2% (inactive).

As to `CC(=O)C/C(C)=N\NC(=O)c1ccc([N+](=O)[O-])cc1`, the growth inhibition is 19.6% (inactive).

`CC(C)OC(=O)Oc1ccc(Cl)cc1Cl`: the growth inhibition was 3.45% (inactive).

With `CCC(Cc1cnc2nc(N)nc(N)c2n1)c1ccc(C(=O)NC(CCC(=O)O)C(=O)O)cc1` (stereo not given), the growth inhibition is -14.5% (inactive).

`CCOc1cc(/C=C2/C=C(c3ccc(OC)cc3)OC2=O)ccc1O`: the growth inhibition is -0.7% (inactive).

In the case of `COc1cccc2c1C(=O)c1c(O)c3c(c(O)c1C2=O)CC(O)(C(C)=O)CC3OC1CC(NC(=O)C(CCCCN)NC(=O)C(N)CCN)C(O)C(C)O1` (stereo not given), the growth inhibition was 14.6% (inactive).

For `COc1ccc(C(NC(=O)C[C@@H](C(=O)N(C)C(C)C(=O)O)N(C)C(=O)[C@@H]2CCCN2C(=O)[C@H](C(C)C)N(C)C(=O)C(C(C)C)N(C)C(=O)[C@H](Cc2ccccc2)N(C)C(=O)C(NC(=O)OC(C)(C)C)C(C)C)c2ccc(OC)cc2)cc1` (stereo not given in full) (Boc-[ξV][NMeF][ξNMeV][NMeV]P[NMeD](X15)[ξNMeA]-OH), the growth inhibition was -31.4% (inactive).

Regarding `CCN(CC)c1cccc2c1C1(O)CCC3(CC21)OCCCCO3` (stereo not given), the growth inhibition was -28.9% (inactive).

On to `C=CCOC(=O)/C=C\C(=O)OCC=C`, for which the growth inhibition is 3.15% (inactive).

Turning to `O=C(CC1(O)C(=O)Nc2ccccc21)c1ccc(O)cc1O` (stereo not given), the growth inhibition is 18.6% (inactive).

Consider `O=C1NC=NC1c1ccccc1` (stereo not given), for which the growth inhibition was -11.5% (inactive).

Consider `O=C(NO)Oc1cccc2ccccc12`, for which the growth inhibition is 5.85% (inactive).

For `NCC(O)COCc1ccccc1` (stereo not given), the growth inhibition is -0.35% (inactive).

As to `CCOC(=O)CCCN(c1sc(C)c(-c2ccccc2)c1C(=O)OCC)S(=O)(=O)c1ccc(C)cc1`, the growth inhibition was 4.5% (inactive).

Turning to `O=C1OC(C(O)C(O)C(O)CO)C(O)C1O` (stereo not given), the growth inhibition was 4.65% (inactive).

On to `COc1cc(/C=N/N=C(\N)NO)cc(OC)c1OC`, for which the growth inhibition is 4.55% (inactive).

Turning to `O=c1oc2c(Cl)cc(Cl)cc2cc1-c1nc2ccccc2[nH]1`, the growth inhibition was 12.6% (inactive).

As for `Nc1nc(N)c(N=Nc2cc(Cl)c([N+](=O)[O-])cc2Cl)c(=O)[nH]1`, the growth inhibition is -11.1% (inactive).

With `CCCCSc1nc2ccc(N=Cc3ccccc3O)cc2s1`, the growth inhibition was -22.4% (inactive).

As to `C(=N\c1nc2ccccc2s1)/c1cccs1`, the growth inhibition is -19.4% (inactive).

For `COC(=O)c1nc(N)nc(C(=O)OC)c1C(=O)c1ccc(Cl)c(Cl)c1`, the growth inhibition was 10.6% (inactive).

As to `[C-]#[N+]C1(c2ccccc2)C2CC3CC(C2)CC1C3` (stereo not given), the growth inhibition is 9.35% (inactive).

`Cc1ccc(S(=O)(=O)C/C(=N\Nc2ccc([N+](=O)[O-])cc2[N+](=O)[O-])c2ccccc2)cc1`: the growth inhibition was 18.7% (inactive).

`Cc1ccc(NC(=O)c2ccc(Cl)cc2)cc1`: the growth inhibition was -3.55% (inactive).

Turning to `COCCNC1CCC2(SCCS2)c2[nH]c3ccccc3c21` (stereo not given), the growth inhibition is 40.2% (inactive).

On to `C[N+](C)(C)CC(=O)NC(=O)N/N=C\C(CC#N)CN(Cc1ccccc1)Cc1ccccc1` (stereo not given), for which the growth inhibition is 12.2% (inactive).

As for `COc1cc2c(cc1C)C1=C(C)C(=O)OC1[C@@H](O)[C@@H]2C` (stereo not given in full), the growth inhibition is 18.8% (inactive).

For the compound `COC1=C(c2ccccc2)P(=O)(Cc2ccccc2)C(C)C1` (stereo not given), the growth inhibition was 1.9% (inactive).

For `COc1ccc(-c2cc(=O)c3c([nH]2)CCCC3)cc1`, the growth inhibition was 5.55% (inactive).
